# Data taken from PubChem BioAssay AID1445 (SRMLSC, 2008).
# The whole screen tested about 220,000 compounds, of which about 910 (0.41%) were called active. The sample as a whole holds a higher share of actives than the screen did. Results with a measured potency or affinity are listed apart. Unmarked numbers belong to inactive results.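 How the source made its calls: active means primary inhibition above the hit cutoff, then over 50% inhibition at one or more dose response concentrations (cut at about 23% in these data, passing the limit was not always enough); inconclusive means conflicting primary data, or primary hits not chosen for dose response; inactive means low primary inhibition, or under 50% at every dose.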
# Target: Aminopeptidase N (Plasmodium falciparum (isolate 3D7)) (UniProt O96935)
# Test: malaria alanyl aminopeptidase activity blockers – biochemical, fluorogenic H-Leu-NHMec substrate, 1536-well (AID 1445);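 further: plate controls were DMSO full reaction for no effect and no enzyme background for full effect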
# Conditions: recombinant M1AAP, H-Leu-NHMec fluorogenic kinetic assay; at 30 µM, active compounds read high unless noted
# Sequence of Aminopeptidase N (Plasmodium falciparum (isolate 3D7)) (O96935 whole entry, looked up): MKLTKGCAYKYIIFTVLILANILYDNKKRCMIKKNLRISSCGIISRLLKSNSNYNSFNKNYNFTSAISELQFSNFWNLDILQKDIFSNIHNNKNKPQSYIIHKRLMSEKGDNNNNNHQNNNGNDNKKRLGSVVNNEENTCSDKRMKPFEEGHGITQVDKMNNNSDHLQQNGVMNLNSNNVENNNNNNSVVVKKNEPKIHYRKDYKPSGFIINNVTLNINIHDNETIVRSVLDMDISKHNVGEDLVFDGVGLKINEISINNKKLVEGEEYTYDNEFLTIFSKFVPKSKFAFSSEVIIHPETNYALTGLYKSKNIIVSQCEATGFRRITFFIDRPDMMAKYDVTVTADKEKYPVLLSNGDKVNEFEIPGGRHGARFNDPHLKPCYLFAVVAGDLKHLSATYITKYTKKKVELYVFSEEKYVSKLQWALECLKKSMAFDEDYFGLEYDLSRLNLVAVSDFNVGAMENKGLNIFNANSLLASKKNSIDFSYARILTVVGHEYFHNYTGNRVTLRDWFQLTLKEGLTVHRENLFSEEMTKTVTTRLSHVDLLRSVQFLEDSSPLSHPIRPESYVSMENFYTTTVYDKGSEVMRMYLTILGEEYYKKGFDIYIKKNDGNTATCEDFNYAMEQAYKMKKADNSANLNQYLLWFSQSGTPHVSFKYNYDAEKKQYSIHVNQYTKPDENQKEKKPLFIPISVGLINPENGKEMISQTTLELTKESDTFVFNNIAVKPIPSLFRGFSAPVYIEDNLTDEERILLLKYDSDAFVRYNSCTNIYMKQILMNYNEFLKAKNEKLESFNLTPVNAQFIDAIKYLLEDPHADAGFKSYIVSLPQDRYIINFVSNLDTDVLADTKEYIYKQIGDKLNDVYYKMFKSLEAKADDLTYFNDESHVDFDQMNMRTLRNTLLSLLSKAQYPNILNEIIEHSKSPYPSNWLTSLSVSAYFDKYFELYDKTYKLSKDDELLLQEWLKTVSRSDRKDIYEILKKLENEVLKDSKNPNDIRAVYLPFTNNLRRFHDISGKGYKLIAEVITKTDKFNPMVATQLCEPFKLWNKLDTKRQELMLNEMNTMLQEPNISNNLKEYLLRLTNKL
row,Compound,inhibition
1,COC(=O)c1cc2oc(C)cc2n1CC(=O)N(C)c1ccccc1,24.4% (active)
2,Cn1cc(CNC(=O)C2c3ccccc3Oc3ccccc32)cn1,13.7%
3,COCCNC(=O)c1cc2oc3ccccc3c2n1C,15%
4,Cc1ccc(C)n1NC(=O)c1ccc(O)cc1,17%
5,CN(C)CCCNC(=O)c1cc(C(=O)C2CCCCC2)c[nH]1,3.52%
6,CCC(CC)c1nnc(NC(=O)c2ccc3ccccc3n2)s1,44%
7,CCN(CC)CCOC(=O)c1ccc(N/C=C(/C#N)c2nc(-c3ccc(OC)cc3)cs2)cc1,4.36%
8,Cc1ccc(C)c(-n2c(Cc3cccs3)n[nH]c2=S)c1,-6.44%
9,O=C(CSc1nc2ccccc2nc1SCC(=O)N1CCCCC1)N1CCCCC1,42.7% (active)
10,CCn1cc(S(=O)(=O)Nc2ccccc2C(F)(F)F)cn1,-0.46%
11,CN(CC(=O)Nc1cccc2ccccc12)C(=O)/C=C/c1cccs1,16.9%
12,COc1cc(NC(=O)c2ccc([N+](=O)[O-])o2)ccc1NC(=O)c1cccs1,4.73%
13,CCOc1cc(C)c(Cl)cc1S(=O)(=O)NCC1CCCO1 (stereo unspecified),1.73%
14,O=C(N/N=C/c1ccc(-c2cccc([N+](=O)[O-])c2)o1)c1ccccc1O,-18.1%
15,O=C1CCCc2c1nc(-c1ccc(F)cc1)n2O,0.92%
16,CCCc1cc(=O)oc2cc(C)cc(OCc3nn[nH]n3)c12,17.7%
17,COc1cccc(/C=N\NC(=O)c2sc(N)nc2C)c1OC,24.5% (active)
18,O=C1CCCc2oc3c(cc(NS(=O)(=O)c4ccc5c6c(cccc46)C(=O)N5)c4ccccc43)c21,3.6%
19,CSc1ncc(Cl)c(C(=O)Nc2ccc(NC(C)=O)cc2)n1,1.65%
20,N#CCCN1CCN(C(=S)c2ccc(-c3ccc(Cl)c(Cl)c3)o2)CC1,7.98%
21,Cc1cc(=O)n(-c2ccc(Cl)cc2)c(=O)[nH]1,-2%

row,Compound,inhibition
1,O=C(O)COc1ccccc1/C=N/NC(=O)CSc1nnc(SCc2ccccc2)s1,14.1%
2,COc1cccc(C(=O)NN2C(=O)C3C4C=CC(O4)C3C2=O)c1 (stereo unspecified),6.4%
3,CC1(C)OC(=O)C(=NNc2ccccc2[N+](=O)[O-])C(=O)O1,9.4%
4,O=C(N/N=C/c1ccc([N+](=O)[O-])o1)c1cc2c(ccc3ccccc32)o1,5.62%
5,O=C(O)c1ccc(-c2ccccn2)s1,0.37%
6,COc1ccc(/C=N/NC(=O)c2ccccc2O)cc1Cn1cc([N+](=O)[O-])cn1,5.5%
7,Cc1ccc(C(=O)N2CCN(S(=O)(=O)c3ccccc3)CC2)cc1,1.63%
8,CCC1(CC)Cc2ccccc2C(=O)N1,2.59%
9,O=C(CN1CCC(C(=O)c2cccc(F)c2)CC1)NCc1cccs1,11.7%
10,CCOC(=O)c1c(C)oc2ccc(OC(=O)N3CCOCC3)cc12,3.42%
11,C=CCSC1=N/C(=C\c2cc(OCC)c(OC(C)=O)c([N+](=O)[O-])c2)C(=O)S1,10.7%
12,O=C(c1cccs1)c1ccc(-c2cccs2)s1,15.2%
13,COc1cc(/C=C/C(=O)O)cc(S(=O)(=O)Nc2ccc3c(c2)OCO3)c1OC,10.2%
14,COc1ccc(-c2ccc(N(C)C)cc2)cc1[C@H]1[C@H]2C=CC[C@@H](C)[C@@H]2C(=O)N1Cc1ccccc1,0.52%
15,O=C(COC(=O)c1cccc(C(=O)OCC(=O)NCc2ccc(F)cc2)n1)NCc1ccc(F)cc1,5.21%
16,CCCCc1nc(NCCNC(=O)c2ccccc2)c(C#N)c2c1CSC(C)(C)C2,24.4% (active)
17,O=C(CSc1nnc(Cc2ccccc2)n1C1CCCCC1)N1CCOCC1,4.89%
18,CSc1ccccc1NC(=O)CN(C)CC(=O)NCc1ccccc1,-1.28%
19,NS(=O)(=O)c1ccc(CCNC(=O)CN2CCCCC2)cc1,-1.82%
20,O=C(c1cccc([N+](=O)[O-])c1)N1CCN(Cc2ccc3c(c2)OCO3)CC1,0.06%
21,COc1ccccc1NC(=O)CSc1nnc(-c2ccoc2C)n1CCc1ccccc1,24.7% (active)

row,Compound,inhibition
1,CN(C)S(=O)(=O)c1ccc(C(=O)OCCn2cnc3c2c(=O)n(C)c(=O)n3C)cc1,-2.31%
2,O=C1CCn2nc(-c3ccc(Cl)cc3)cc2N1,0.78%
3,O=S(=O)(c1ccc2ccccc2c1)N1CCN(C(=S)Nc2ccc(F)cc2)CC1,3.26%
4,Cc1ccc(NC(=O)N2CCC(C(=O)NCc3ccc(F)cc3)CC2)cc1,10.1%
5,CC(C)(C)NC(=O)Cn1c(-c2nonc2N)nc2ccccc21,8.2%
6,COc1ccccc1NC(=O)c1cc([N+](=O)[O-])ccc1NCCN1C(=O)CCC1=O,10.1%
7,COCCN(C(=O)CN1CCN(S(=O)(=O)c2ccc(F)cc2)CC1)c1c(N)n(Cc2ccccc2)c(=O)[nH]c1=O,7.35%
8,O=C(CSc1nnc(CCCN2C(=O)c3cccc4cccc(c34)C2=O)n1-c1ccccc1)N1CCCCC1,3.42%
9,Cc1[nH]n(-c2cccc(Cl)c2)c(=O)c1-c1ccccc1,13.4%
10,Fc1ccc2c(c1)C1C=CCC1C(c1cc3c(cc1Br)OCO3)N2 (stereo unspecified),5.12%
11,Cc1cc(C)c(/C=C(\C#N)S(=O)(=O)c2ccccc2)[nH]1,-6.03%
12,O=[N+]([O-])c1cccc(-c2ccc(/C=N/NC(=S)Nc3ccccc3)o2)c1,2.03%
13,CCc1nc(NCc2ccco2)c2oc3ccccc3c2n1,2.95%
14,O=C(N/N=C\c1ccc[nH]1)C1COc2ccccc2O1 (stereo unspecified),9.36%
15,FC(F)(F)c1nc2ccccc2[nH]1,-1.24%
16,CCOC(=O)c1ccc(NC(=O)CSc2nc3ncccc3[nH]2)cc1,15.1%
17,CCc1ccc(NC(=O)COc2ccc(/C=C(/C#N)c3nc4ccccc4[nH]3)cc2OC)cc1,11%
18,Cn1c(SCC(=O)N2CCOCC2)nnc1-c1ccc(NC(=O)c2ccccc2F)cc1,3.9%
19,NC(=O)c1nnsc1Sc1c(C(N)=O)nnn1-c1cccc(N)c1,4.16%
20,CN(CC(=O)N1CCCCCC1)S(=O)(=O)c1ccc(Br)s1,8.78%
21,COc1ccc(/C=N/NC(=S)Nc2ccccc2)cc1COc1ccc(Br)cc1,5.9%

row,Compound,inhibition
1,CC1(NC(=S)NCCO)CCS(=O)(=O)C1 (stereo unspecified),6.94%
2,CN1CCN(Cc2nc3ccccc3c(=O)n2Cc2nc(-c3ccc([N+](=O)[O-])cc3)cs2)CC1,11.9%
3,C/C(=N\NC(=O)c1ccccc1)c1cccc(Br)c1,4.52%
4,COc1cccc(/C=N\NC(=O)Cn2nnc3ccccc32)c1O,1.18%
5,Cc1oc2cc([N+](=O)[O-])c(O)c([N+](=O)[O-])c2c1C(=O)c1ccc(Cl)cc1,16.5%
6,Cn1cc(/C=N/NC(=O)c2cc3cc(Br)ccc3o2)c2ccccc21,4.78%
7,Cc1coc2cc3oc(=O)c(Cc4ccccc4)c(C)c3cc12,16.1%
8,Cc1ccc(-n2nnnc2SCC(=O)Nc2ccccc2-c2ccccc2)cc1C,-2.36%
9,O=C(NCc1ccco1)c1nn2c(C(F)(F)F)cc(-c3cccs3)nc2c1Br,15.8%
10,CC(=O)c1ccc(NC(=S)NC(NC(=O)c2ccco2)C(Cl)(Cl)Cl)cc1 (stereo unspecified),11.3%
11,Cc1cc(C)n(-c2cc(-n3nc(C)cc3C)ncn2)n1,7.79%
12,Cc1ccccc1Cn1nnc2c1C(=O)c1ccccc1C2=O,-4.07%
13,CCOC(=O)C1=C(C)N=c2s/c(=C3\C(=O)Nc4ccccc43)c(=O)n2C1c1ccc2c(c1)OCO2 (stereo unspecified),8.57%
14,Cc1onc(-c2ccccc2Cl)c1C(=O)Nc1ccc(-c2cn3cccnc3n2)cc1,3.1%
15,Cc1ccc(S(=O)(=O)Nc2ccc(Cl)cc2C(=O)c2ccccc2)cc1,3.73%
16,O=c1[nH]c2cc(Cl)c([N+](=O)[O-])nc2[nH]1,11.7%
17,CCC(C)NC(=O)CN(C)S(=O)(=O)c1ccc2c(c1)c(=O)n(C)c(=O)n2C (stereo unspecified),-4.82%
18,Cc1c(NC(=O)CSc2nncc3ccccc23)c(=O)n(-c2ccccc2)n1C,3.35%
